Laboratory results reported in ChEMBL document CHEMBL3988442, “University of Dundee, Small-Polar-MMV Screening Library” (2021).

Columns and labels:
[1] = target: T1, Aspartate--tRNA(Asp/Asn) ligase (Mycobacterium tuberculosis (strain ATCC 25618 / H37Rv)) (UniProt P9WFW3); assay: Assay for Asp RNA synthetase-1 from Mycobacterium tuberculosis; type: functional; set-up: scale not given: direction of the effect not stated beside the values; conditions: 30 µM; note: in the data most compounds retested in dose-response had high values
T1 sequence (whole entry): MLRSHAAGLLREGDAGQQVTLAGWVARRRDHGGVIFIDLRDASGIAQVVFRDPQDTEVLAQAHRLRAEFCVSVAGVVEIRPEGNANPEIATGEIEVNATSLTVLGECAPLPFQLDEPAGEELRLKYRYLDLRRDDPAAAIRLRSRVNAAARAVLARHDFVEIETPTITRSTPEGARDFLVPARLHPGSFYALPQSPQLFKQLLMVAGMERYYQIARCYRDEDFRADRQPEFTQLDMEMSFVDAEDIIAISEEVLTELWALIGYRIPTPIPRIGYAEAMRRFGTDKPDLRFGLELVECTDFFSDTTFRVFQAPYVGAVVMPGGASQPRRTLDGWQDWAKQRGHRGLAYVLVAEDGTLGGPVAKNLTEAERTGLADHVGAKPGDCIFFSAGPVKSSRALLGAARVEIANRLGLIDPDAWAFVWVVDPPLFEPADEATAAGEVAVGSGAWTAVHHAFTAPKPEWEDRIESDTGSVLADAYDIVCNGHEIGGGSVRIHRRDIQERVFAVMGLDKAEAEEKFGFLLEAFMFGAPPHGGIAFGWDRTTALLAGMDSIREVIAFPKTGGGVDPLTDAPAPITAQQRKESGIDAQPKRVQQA

[2] = target: Shiga toxin 2 (Escherichia coli O157:H7) (UniProt P09385+P09386); assay: E. coli 0.157:H7 Shiga Toxin SOP - stx2 screening assay; type: functional; set-up: scale not given: direction of the effect not stated beside the values; conditions: 30 µM

Row | Compound | Percent Effect [1] | Percent Effect [2]
1 | CCn1c(CN(C)C)nnc1C1CCN(Cc2ccccc2)CC1 | -0.862% | -23.5%
2 | O=C(Nc1ccccn1)N(CCO)Cc1ccsc1 | -3.79% | 31.7%
3 | COc1cc(C)nc(N2CCN(C(=O)c3ccccc3C)CC2)n1 | 6.7% | 3.55%
4 | Oc1nc(N2CCOCC2)nc2c1CCN(Cc1cccnc1)CC2 | 0.849% | -13.5%
5 | CN(C)S(=O)(=O)N1C[C@H](Oc2cccnc2)[C@H]2OCCC[C@H]21 | 2.32% | -12%
6 | c1cnnc(N2CCCC(NCc3nc(C4CC4)no3)C2)c1 (stereo unspecified) | 6.87% | -18.7%
7 | CC(c1ccccc1)n1c(SCC(=O)O)nnc1-c1ccccc1Cl (stereo unspecified) | 1% | 2.71%
8 | Cc1ccc(C(=O)N2CCCC(C(=O)N3CCCCC3)C2)c(O)c1 (stereo unspecified) | -0.062% | 20.6%
9 | CC(=O)N1CCN(C(=O)C2SCCc3sccc32)CC1 (stereo unspecified) | -0.324% | -46%
10 | COC(=O)COc1nc(CC(C)C)c2c(c1C#N)CCCC2 | -0.893% | -1.99%
11 | O=C(Cn1cc(-c2ccccc2)ncc1=O)Nc1nnc[nH]1 | -0.342% | 6.34%
12 | CCOCCCNc1nc(O)cc(C2CC(=O)N(C)C2)n1 (stereo unspecified) | -1.77% | -22.7%
13 | CCn1cc(N2Cc3nc(N)ncc3C2=O)cn1 | -7.32% | -36.6%
14 | c1ccc(C[C@H]2[C@H](N3CCOCC3)CCN2Cc2cccnc2)cc1 | 2.33% | -7.76%
15 | CCN(Cc1cccc2c1OCO2)C(=O)NC1CC1 | -0.162% | -11%
16 | Cc1cn2c(n1)CCC(NC(=O)c1nc(C)ncc1Cl)C2 (stereo unspecified) | 1.79% | 12.5%
17 | Cc1nsc(NC(=O)N2CCN(Cc3ccc(F)cc3)C(=O)C2)n1 | 2.26% | -7.74%
18 | O=C(NC1CC1)[C@H]1C[C@H]2OCC[C@H]2N(CC2CCOCC2)C1 | 4.28% | -17.4%
19 | Cc1nc(CN2CCCC(CCc3ccc(F)cc3F)C2)c[nH]1 (stereo unspecified) | -7.38% | -3.15%
20 | Cc1nnc(CN2CCCC(c3cc(C(N)=O)[nH]n3)C2)o1 (stereo unspecified) | -2.96% | 4.59%
21 | CC(Cn1cccn1)NC(=O)NCCc1cnn(C)c1 (stereo unspecified) | -2.54% | -3.5%
22 | Cc1nc(CN2CCOC(Cn3cncn3)C2)nc2ccccc12 (stereo unspecified) | -2.91% | 16.4%
23 | CCc1nc(C)c([C@H]2CN(C)C[C@@H]2C(=O)NCCc2cnccn2)[nH]1 | -1.15% | -9.87%
24 | COc1c(C)cnc(CN2CCC(C(=O)N(C)C)CC2)c1C | -0.91% | 10.2%
25 | Cc1ccc(CC(=O)N2Cc3nccn3CC(Cn3cccn3)C2)cc1 (stereo unspecified) | 0.0228% | -2.6%

Row | Compound | Percent Effect [1] | Percent Effect [2]
26 | CN(C)c1cc(CNC(=O)c2ccc(=O)[nH]n2)ccn1 | -3.92% | -29.1%
27 | COCCNC(=O)c1cc2c(s1)CCN2C(=O)c1ccccc1 | 0.0582% | -56.3%
28 | CCn1nc2c(cc1=O)CN(Cc1nc(CCOC)no1)CC2 | 2.21% | -7.6%
29 | Cc1n[nH]cc1CNc1ccc2c(c1)CN(C(=O)OC(C)(C)C)CC2 | 2.29% | -13.2%
30 | O=C1NCc2ccc(NC(=O)C3CCCN3c3nccs3)cc21 (stereo unspecified) | 0.522% | -17.5%
31 | CN(C)c1cc(CNC(=O)c2ccc(F)cc2F)ccn1 | -4.92% | -51.7%
32 | CN(C)Cc1ccnc(C2CCCN2Cc2ccncc2)n1 (stereo unspecified) | -3.02% | -14.5%
33 | CCc1nnc(CN2CCN(C(=O)c3ccccn3)CC2)o1 | -0.577% | 21.4%
34 | COc1ccc(C2=CCN(C(=O)C3CCCN(C(N)=O)C3)CC2)cc1 (stereo unspecified) | 1.94% | 26.5%
35 | Cn1cc(CN2CCn3c(CNC(=O)c4cccn4C)cnc3C2)cn1 | 12.8% | -22.6%
36 | COc1cc(C)sc1C(=O)N1CCC(Nc2cccnc2)CC1 | -3.37% | -50.2%
37 | NC(=O)CN1CCC(NC(=O)Nc2nccs2)CC1 | -4.06% | -29.4%
38 | CC(NC(=O)CSCC#N)c1cccc(NC(=O)c2ccccc2)c1 (stereo unspecified) | 1.91% | 6.38%
39 | Cc1nn(C)c(C)c1CC(=O)N1CCC(Nc2cccnn2)CC1 | -1.68% | -23.4%
40 | CN1CCCN(c2nccc(-c3c[nH]nc3C3CCCCC3)n2)CC1 | 14.1% | -32.4%
41 | COc1ccc2c(c1)CN(Cc1nc3c(cnn3C)c(=O)[nH]1)CC2 | -4.4% | -3.66%
42 | CC(=O)N1N=C(c2ccccc2)OC1C(=O)NCCc1cccc(Cl)c1 (stereo unspecified) | -3.19% | 19.6%
43 | Cc1cn(CC(=O)NC2CCN(C(=O)C3CC3)CC2)c2ccccc12 | 2.13% | 6.97%
44 | CCc1cc(NCC(O)CN2CCCCC2)n2ncnc2n1 (stereo unspecified) | 8.06% | -8.11%
45 | O=C1COC2(COCCN(Cc3cccnc3)C2)CN1c1ccoc1 (stereo unspecified) | 9.69% | -7.3%
46 | Cc1ccc(C2CSCCN2C(=O)c2ccsc2)o1 (stereo unspecified) | 3.37% | 16.4%
47 | FC(F)(F)c1nc(NC2CCCC2)c2ccccc2n1 | 0.562% | -0.0663%
48 | Cc1cccc(COC[C@@H]2CC[C@H]3[C@H](CCN3Cc3ccco3)O2)n1 | -0.843% | -16.8%
49 | CCNC(c1cccnc1)c1ccc(F)c(F)c1 (stereo unspecified) | -4.58% | 10.8%
50 | O=C(CCN1CCCC1C1CCCCC1)N1CCc2sccc2C1 (stereo unspecified) | 2.02% | 8.04%

Row | Compound | Percent Effect [1] | Percent Effect [2]
51 | c1ccc(Cn2cc(CNCC3CCCN3c3cccnn3)cn2)cc1 (stereo unspecified) | 8.82% | 22.8%
52 | Fc1cccc(-c2nc(CN3CCn4c(nnc4C4CC4)C3)co2)c1 | 6.1% | -39.6%
53 | CCOc1cc(C)ccc1NC(=O)N(C)Cc1cnn(C)c1 | 4.37% | 24%
54 | CC(C)(CO)NC(=O)C1CCC(=O)N(Cc2ccc(Cl)cc2)C1 (stereo unspecified) | -3.12% | 0.664%
55 | O=C1C[C@H]2[C@@H](CCN2C(=O)c2ccccc2)N1CCN1CCOCC1 | -3.74% | -0.799%
56 | Cc1cc(C(=O)N2CCC(c3nccn3Cc3ccncc3)CC2)no1 | 10.1% | 4.34%
57 | COCc1cncc2c1CCN(C(=O)c1ccc(C)o1)C2 | 8.15% | -6.15%
58 | COCCn1nc(C(=O)N2CCCC2c2cccc(F)c2)ccc1=O (stereo unspecified) | 2.11% | 1.07%
59 | COCCNC(=O)Nc1ccc(-n2cncn2)c(F)c1 | -2.66% | 12.3%
60 | c1ccc(-c2nc(CN3CCc4c(ncn4C4CC4)C3)cs2)cc1 | 4.49% | -40.4%
61 | COCc1n[nH]/c(=N/C(=O)COc2cnc(C)cc2O)s1 | -2.13% | -48.9%
62 | CC(C)NC(=O)N1CCC(n2ccc(C(F)(F)F)n2)CC1 | -2.88% | -0.886%
63 | CN1CCN(C(=O)c2cccc(OCc3cscn3)c2)CC1 | 0.522% | -26.5%
64 | O=C(c1cc(Cl)c2c(c1)OCO2)N1CCCC(n2ccnc2)C1 (stereo unspecified) | -1.93% | 4.72%
65 | CC(C)COCC(NC(=O)c1ccccn1)c1ccco1 (stereo unspecified) | -1.2% | 28%
66 | CCC(=O)Nc1ccc(C(C)NC(=O)COCCOC)cc1 (stereo unspecified) | 0.539% | -16.3%
67 | CN1CCC(C(=O)NCc2nncn2-c2ccccc2)CC1=O (stereo unspecified) | -4.57% | 18.1%
68 | CC1CN(CC(=O)Nc2nncs2)CCN1c1nccs1 (stereo unspecified) | 4.78% | 27.5%
69 | COCCC(=O)N1C[C@H]2CN(Cc3cccc(C)n3)C(=O)[C@H]2C1 | 0.774% | -18.7%
70 | Cc1cccnc1CNCC1(O)CCCN(CC2CCCCC2)C1=O (stereo unspecified) | -2.28% | 13.1%
71 | COc1c(C)cnc(CN2CCOC(Cn3nc(C)nc3C)C2)c1C (stereo unspecified) | 1.63% | 8.19%
72 | Cc1noc(C(C)C)c1C(=O)NCCCOC(C)C | 2.01% | -6.05%
73 | Cc1cc(CN2CCC(c3ccnn3CCO)CC2)no1 | -1.46% | -16.1%
